Results from PubChem BioAssay (Tox21).
Inconclusive results are not listed. The source made the active and inactive calls. Unless noted, the call rests on the fitted dose curve; in most records, active means well fitted curve in the direction sought with a large enough effect in the repeat runs; inconclusive means weak or mixed curves; inactive means no such curve, though single readings can be large; an effect the other way counts as inactive or inconclusive.

Assays:
[1] = qHTS assay to identify small molecule antagonists of the sonic hedgehog signaling (Shh) pathway (AID 1259369; calls by dose curve; further: nearly all actives have a fitted effect of over 45% in size; further: potency means the concentration at half of the fitted maximal effect)
Method in brief: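 For antagonist detection, the reporter line received test compounds together with conditioned medium, incubated 24hr at 37 C, 5% CO2, then luminescence was recorded following 30min room-temperature luciferase reagent incubation.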

[2] = qHTS assay to identify small molecule agonists of the androgen receptor (AR) signaling pathway in the presence of an antagonist - cell viability counter screen (AID 1259379); further: nearly all actives have a fitted effect of over 25% in size; further: potency means the concentration at half of the fitted maximal effect
Method in brief: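 Seed MDA-kb2 at 3,000 cells/well; incubate 5 hr, 37C, 0% CO2. Add nilutamide to 3.0uM final, then pin compounds at 15 concentrations. Incubate 16 hr. Add CellTiter-Fluor at 15 hr, read fluorescence after 1 hr.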

[3] = qHTS assay to identify small molecule agonists of the estrogen receptor beta (ER-beta) signaling pathway - cell viability counter screen (AID 1259380); further: nearly all actives have a fitted effect of over 30% in size; further: potency means the concentration at half of the fitted maximal effect
Method in brief: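 CellTiter-Glo read, 30 min RT, same wells as bla assay; cells ER-beta-UAS-bla HEK293T; 16 hr compound, 37C; medium 2% charcoal-stripped FBS.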

[4] = qHTS assay to identify small molecule antagonists of the estrogen receptor beta (ER-beta) signaling pathway - cell viability counter screen (AID 1259382);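 further: HEK293T cells carrying ER-beta-UAS-bla reporter stimulated with estradiol; series mostly up to about 92 µM; nearly all actives have a fitted effect of over 55% in size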
Method in brief: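 In this multiplexed counter screen, cells were seeded at 2,000 per well in medium with 2% charcoal-stripped FBS and incubated 6 hr before compound and 1nM final E2 were added. Sixteen hours later, ATP-based luminescence reported viability.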

[5] = qHTS assay to identify small molecule agonists or antagonists of the thyroid stimulating hormone receptor (TSHR) signaling pathway - wild type cell line counter screen (AID 1259384; calls by dose curve)
Method in brief: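 Wild-type HEK293 cells were plated 18 h at 37 C/5% CO2, pin-dosed with compound plus Ro20-1724 medium, held 30 min at room temperature, then given cAMP-d2 and anti-cAMP-cryptate; fluorescence was read after 1 h. Fifteen concentrations, triplicate.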

[6] = biological target: Thyrotropin receptor (Homo sapiens) (UniProt P16473); test: qHTS assay to identify small molecule antagonists of the thyroid stimulating hormone receptor (TSHR) signaling pathway (AID 1259385; calls by dose curve; further: nearly all actives have a fitted effect of over 20% in size)
Thyrotropin receptor (Homo sapiens), sequence (P16473 whole entry, looked up): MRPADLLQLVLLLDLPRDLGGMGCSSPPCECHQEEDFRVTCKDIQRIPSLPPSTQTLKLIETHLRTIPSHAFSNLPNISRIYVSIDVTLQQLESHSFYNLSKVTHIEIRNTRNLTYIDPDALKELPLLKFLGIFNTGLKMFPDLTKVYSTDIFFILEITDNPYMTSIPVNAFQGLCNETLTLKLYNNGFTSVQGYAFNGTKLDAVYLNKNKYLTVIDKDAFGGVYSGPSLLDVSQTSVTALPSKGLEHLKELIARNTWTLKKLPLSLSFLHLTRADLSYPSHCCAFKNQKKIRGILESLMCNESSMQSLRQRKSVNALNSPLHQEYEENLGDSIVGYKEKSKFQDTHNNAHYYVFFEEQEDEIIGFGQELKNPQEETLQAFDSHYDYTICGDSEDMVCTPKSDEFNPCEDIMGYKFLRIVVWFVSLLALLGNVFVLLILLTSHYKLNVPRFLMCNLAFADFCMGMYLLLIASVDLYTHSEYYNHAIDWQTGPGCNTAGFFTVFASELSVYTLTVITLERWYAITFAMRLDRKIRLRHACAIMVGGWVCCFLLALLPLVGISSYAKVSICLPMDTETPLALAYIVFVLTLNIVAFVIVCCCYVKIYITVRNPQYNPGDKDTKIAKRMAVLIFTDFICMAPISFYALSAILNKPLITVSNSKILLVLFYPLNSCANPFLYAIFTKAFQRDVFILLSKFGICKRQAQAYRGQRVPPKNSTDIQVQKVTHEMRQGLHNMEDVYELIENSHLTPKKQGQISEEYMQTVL
Method in brief: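 TSHR-HEK293 cells were plated and held 18 h at 37C/5% CO2, then given compound plus Ro20-1724 and stimulated with TSH at 1.5 ng/mL final. After 30 min at room temperature, cAMP was detected with cAMP-d2/anti-cAMP-cryptate (1 h) by fluorescence.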

[7] = qHTS assay to identify small molecule agonists of the estrogen receptor alpha (ER-alpha) signaling pathway in the presence of an antagonist - cell viability counter screen (AID 1259386);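 further: cells exposed to compounds for 22 h at 37 °C before the viability read; nearly all actives have a fitted effect of over 30% in size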; further: potency means the concentration at half of the fitted maximal effect
Method in brief: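 Viability counter screen using VM7Luc4E2 (full-length ER-alpha, four ERE-luciferase). The cells were treated with compounds alongside ICI-182,780 10.0nM for 22hr, and live-cell protease fluorescence was quantified with CellTiter-Fluor.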

[8] = biological target: Progesterone receptor (Homo sapiens) (UniProt P06401); test: qHTS assay to identify small molecule antagonists of the progesterone receptor (PR) signaling pathway (AID 1346795; active means well fitted inhibition curve with a large enough effect in the signal ratio in the repeat runs, not every such curve was filed as active; the % refers to the signal ratio; further: potency means the concentration at half of the fitted maximal effect)
Progesterone receptor (Homo sapiens), sequence (P06401 whole entry, looked up): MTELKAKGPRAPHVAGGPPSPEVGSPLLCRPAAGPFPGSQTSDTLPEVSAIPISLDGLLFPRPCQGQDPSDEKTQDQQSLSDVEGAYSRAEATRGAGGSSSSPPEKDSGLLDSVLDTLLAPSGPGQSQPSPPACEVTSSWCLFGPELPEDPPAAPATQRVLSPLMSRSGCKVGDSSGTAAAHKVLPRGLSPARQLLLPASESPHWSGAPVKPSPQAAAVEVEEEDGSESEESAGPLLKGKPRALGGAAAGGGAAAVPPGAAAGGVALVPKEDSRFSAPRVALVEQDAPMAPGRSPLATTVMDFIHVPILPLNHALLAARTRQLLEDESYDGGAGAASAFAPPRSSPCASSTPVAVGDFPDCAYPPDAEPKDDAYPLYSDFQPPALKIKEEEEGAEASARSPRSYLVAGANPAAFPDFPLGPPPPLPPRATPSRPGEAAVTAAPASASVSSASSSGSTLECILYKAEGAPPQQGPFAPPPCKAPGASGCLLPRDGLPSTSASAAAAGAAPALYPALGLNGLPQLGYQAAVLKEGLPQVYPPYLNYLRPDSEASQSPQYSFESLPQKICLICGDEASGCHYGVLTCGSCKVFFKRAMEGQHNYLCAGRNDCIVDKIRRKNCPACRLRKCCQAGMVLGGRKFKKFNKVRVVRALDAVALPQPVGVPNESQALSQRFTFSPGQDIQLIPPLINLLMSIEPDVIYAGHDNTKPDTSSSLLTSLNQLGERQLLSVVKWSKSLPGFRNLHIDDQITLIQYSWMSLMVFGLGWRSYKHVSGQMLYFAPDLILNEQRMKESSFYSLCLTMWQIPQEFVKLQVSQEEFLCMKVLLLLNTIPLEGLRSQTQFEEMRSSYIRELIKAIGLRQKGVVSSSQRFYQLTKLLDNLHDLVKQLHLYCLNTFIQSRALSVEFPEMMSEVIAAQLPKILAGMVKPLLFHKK
Method in brief: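 Antagonist mode with agonist R5020 at 1 nM final and 16 hr incubation at 37C. Reporter was beta-lactamase driven by UAS in HEK293T (PR-UAS-bla), 2% charcoal-stripped serum; signal from LiveBLAzer FRET substrate, 2 hr at room temperature.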

[9] = qHTS assay to identify small molecule antagonists of the progesterone receptor (PR) signaling pathway - cell viability counter screen (AID 1346798); further: series mostly up to about 92 µM; nearly all actives have a fitted effect of over 50% in size
Method in brief: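 Cytotoxicity read as CellTiter-Glo luminescence (30 min, room temperature) in the same wells as the beta-lactamase readout. HEK293T PR-UAS-bla cells in charcoal-stripped 2% FBS received compound and R5020, then 16 h at 37C, 5% CO2.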

[10] = qHTS assay to identify small molecule agonists of the progesterone receptor (PR) signaling pathway - cell viability counter screen (AID 1346799; calls by dose curve; further: nearly all actives have a fitted effect of over 45% in size)
Method in brief: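 Cytotoxicity measured by CellTiter-Glo luminescence (30 min, RT) in the same wells as the PR beta-lactamase agonist read. Those HEK293T cells had 16 h compound treatment at 37 C in 2% charcoal-stripped FBS medium.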

[11] = qHTS assay to identify small molecule antagonists of the TGF-beta/Smad signaling pathway - cell viability counter screen (AID 1346824); further: nearly all actives have a fitted effect of over 50% in size
Method in brief: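 SBE-bla HEK 293T cells were plated overnight at 37 C, then given compounds in DMSO plus TGF-beta1 (added as 0.25 ng/mL solution) for 5 hr. After the bla read, CellTiter-Glo was added to the same wells and luminescence read after 30 min at room temperature.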

[12] = qHTS assay to identify small molecule agonists of the TGF-beta/Smad signaling pathway - cell viability counter screen (AID 1346829); further: top concentration of the series differs between compounds; nearly all actives have a fitted effect of over 45% in size
Method in brief: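 SBE-bla HEK 293T cells plated overnight, compound exposure 5 hr at 37 C. Viability read in the same wells by CellTiter-Glo luminescence after 30 min at room temperature, following the beta-lactamase read.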

[13] = qHTS assay to identify small molecule agonists of the TGF-beta/Smad signaling pathway (AID 1346859; active means well fitted activation curve with a large enough effect in the signal ratio in the repeat runs, not every such curve was filed as active; the % refers to the signal ratio; further: series mostly up to about 77 µM)
Method in brief: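 Fluorescence (ex 405 nm; em 460 and 530 nm) was read 2 h after LiveBLAzer FRET substrate at RT. The preceding compound treatment of overnight-plated SBE-bla HEK293T cells lasted 5 h at 37 C.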

[14] = biological target: Thyrotropin-releasing hormone receptor (Homo sapiens) (UniProt P34981); test: qHTS assay to identify small molecule antagonists of the thyrotropin-releasing hormone receptor (TRHR) signaling pathway (AID 1346877; active means well fitted inhibition curve with a large enough effect in the repeat runs, not every such curve was filed as active; further: series mostly up to about 51 µM)
Thyrotropin-releasing hormone receptor (Homo sapiens), sequence (P34981 whole entry, looked up): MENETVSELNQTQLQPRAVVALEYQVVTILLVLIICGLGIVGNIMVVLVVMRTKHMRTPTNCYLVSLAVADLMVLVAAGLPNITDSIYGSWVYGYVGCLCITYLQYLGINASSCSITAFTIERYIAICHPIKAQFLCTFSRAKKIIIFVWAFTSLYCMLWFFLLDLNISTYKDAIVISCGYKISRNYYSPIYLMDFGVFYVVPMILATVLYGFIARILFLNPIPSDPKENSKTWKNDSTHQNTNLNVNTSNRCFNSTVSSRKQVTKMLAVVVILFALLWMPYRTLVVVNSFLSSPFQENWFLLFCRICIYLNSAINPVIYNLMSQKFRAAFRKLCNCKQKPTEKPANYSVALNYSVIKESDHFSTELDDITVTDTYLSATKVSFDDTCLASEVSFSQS
Method in brief: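 Following an 18 h incubation at 37 °C and a 2 h calcium dye load, TRHR-HEK293 cells were exposed to compound (5 min, room temperature) and challenged with TRH, 1 nM final.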

[15] = biological target: Thyrotropin-releasing hormone receptor (Homo sapiens) (UniProt P34981); test: qHTS assay to identify small molecule agonists of the thyrotropin-releasing hormone receptor (TRHR) signaling pathway (AID 1346891; calls by dose curve; further: series mostly up to about 58 µM)
Method in brief: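 Agonist-mode intracellular calcium readout: kinetic fluorescence over 3 min at 1 s intervals after compound addition to TRHR-HEK293 cells (18 h seeded, 2 h dye-loaded at 37 C). Fifteen concentrations, triplicates.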

[16] = biological target: Progesterone receptor (Homo sapiens) (UniProt P06401); test: qHTS assay to identify small molecule agonists of the progesterone receptor (PR) signaling pathway (AID 1346784; calls by dose curve; further: nearly all actives have a fitted effect of over 30% in size)
Method in brief: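 Agonist qHTS: compounds pinned onto 3,000 PR-UAS-bla HEK 293T cells per well in charcoal-stripped serum medium, 16hr at 37C, then beta-lactamase activity measured by LiveBLAzer FRET fluorescence after 2 hours at room temperature.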

[17] = biological target: Androgen receptor (Homo sapiens) (UniProt P10275); test: qHTS assay to identify small molecule agonists of the androgen receptor (AR) signaling pathway in the presence of an antagonist (AID 1259381; calls by dose curve; further: nearly all actives have a fitted effect of over 15% in size)
Androgen receptor (Homo sapiens), sequence (P10275 whole entry, looked up): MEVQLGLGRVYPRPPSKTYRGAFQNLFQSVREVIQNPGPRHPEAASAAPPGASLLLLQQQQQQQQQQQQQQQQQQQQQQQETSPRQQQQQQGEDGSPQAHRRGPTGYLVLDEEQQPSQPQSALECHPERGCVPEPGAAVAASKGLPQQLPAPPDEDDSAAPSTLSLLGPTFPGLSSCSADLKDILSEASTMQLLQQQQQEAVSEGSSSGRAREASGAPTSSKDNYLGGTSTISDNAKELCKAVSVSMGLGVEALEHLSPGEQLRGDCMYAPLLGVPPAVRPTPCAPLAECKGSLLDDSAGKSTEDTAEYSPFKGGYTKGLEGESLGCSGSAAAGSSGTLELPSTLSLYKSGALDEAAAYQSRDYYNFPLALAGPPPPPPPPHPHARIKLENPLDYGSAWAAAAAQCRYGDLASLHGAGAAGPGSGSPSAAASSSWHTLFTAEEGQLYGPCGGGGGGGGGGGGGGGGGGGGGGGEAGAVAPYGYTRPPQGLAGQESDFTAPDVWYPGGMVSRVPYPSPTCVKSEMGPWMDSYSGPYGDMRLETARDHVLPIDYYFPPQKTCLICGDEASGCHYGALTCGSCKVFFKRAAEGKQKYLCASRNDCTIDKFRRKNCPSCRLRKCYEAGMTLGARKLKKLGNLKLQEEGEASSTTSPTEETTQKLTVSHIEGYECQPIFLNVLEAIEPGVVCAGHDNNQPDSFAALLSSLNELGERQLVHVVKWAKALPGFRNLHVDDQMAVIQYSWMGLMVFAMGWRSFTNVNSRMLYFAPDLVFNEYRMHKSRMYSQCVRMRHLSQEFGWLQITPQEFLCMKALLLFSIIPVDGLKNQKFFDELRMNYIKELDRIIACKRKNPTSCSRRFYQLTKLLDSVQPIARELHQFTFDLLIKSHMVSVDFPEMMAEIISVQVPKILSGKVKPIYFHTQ
Method in brief: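 Test compounds at 15 concentrations were incubated for 16hr with MDA-kb2 reporter cells in presence of 3.0uM nilutamide (final). Signal: ONE-Glo luciferase luminescence.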

[18] = biological target: Estrogen receptor (Homo sapiens) (UniProt P03372); test: qHTS assay to identify small molecule agonists of the estrogen receptor alpha (ER-alpha) signaling pathway in the presence of an antagonist (AID 1259383; calls by dose curve; further: top concentration of the series differs between compounds; nearly all actives have a fitted effect of over 15% in size)
Estrogen receptor (Homo sapiens), sequence (P03372 whole entry, looked up): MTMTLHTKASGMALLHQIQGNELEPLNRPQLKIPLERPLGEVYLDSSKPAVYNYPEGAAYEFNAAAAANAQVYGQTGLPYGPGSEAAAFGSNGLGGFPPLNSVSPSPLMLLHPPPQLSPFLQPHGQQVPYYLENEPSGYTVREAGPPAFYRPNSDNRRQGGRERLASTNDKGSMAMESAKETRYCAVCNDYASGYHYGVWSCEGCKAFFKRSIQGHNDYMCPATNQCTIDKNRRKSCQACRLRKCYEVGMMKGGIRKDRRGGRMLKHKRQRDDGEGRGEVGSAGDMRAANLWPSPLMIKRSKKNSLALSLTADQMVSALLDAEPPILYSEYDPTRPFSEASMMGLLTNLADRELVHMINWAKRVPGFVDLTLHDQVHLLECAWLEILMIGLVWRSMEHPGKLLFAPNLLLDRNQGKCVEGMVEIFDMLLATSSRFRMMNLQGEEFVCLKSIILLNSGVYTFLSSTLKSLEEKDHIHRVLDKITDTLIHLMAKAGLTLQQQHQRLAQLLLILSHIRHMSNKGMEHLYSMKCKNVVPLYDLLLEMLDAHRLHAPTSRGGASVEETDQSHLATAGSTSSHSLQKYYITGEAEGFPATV
Method in brief: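 Stably transfected VM7Luc4E2 reporter cells, kept 5 days in charcoal-stripped serum, received ICI-182,780 at 10.0nM final before compound addition. Following 22hr incubation at 37C and 5% CO2, luciferase signal was read by luminescence.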

Measured: Potency

COC(=O)c1ccc(I)cc1S(=O)(=O)NC(=O)Nc1nc(C)nc(OC)n1
not listed: [16] | [17] | [18]
inactive: all other assays above

CCCCc1ncc(/C=C(\Cc2cccs2)C(=O)O)n1Cc1ccc(C(=O)O)cc1
not listed: [14] | [17] | [18]
inactive: all other assays above

COc1ccc(S(=O)(=O)N2C(=O)[C@@](c3ccccc3OC)(N3C[C@H](O)C[C@H]3C(=O)N(C)C)c3cc(Cl)ccc32)c(OC)c1
active: [1] 15.4 µM | [2] 54.5 µM | [7] 27.3 µM | [8] 54.5 µM
not listed: [3] | [9] | [10] | [13] | [16]
inactive: all other assays above

COC(C)OC
not listed: [17] | [18]
inactive: all other assays above

C=CC1CC2C=CC1C2 (stereo unspecified)
not listed: [5] | [6] | [17]
inactive: all other assays above

C=CC(=O)OCCOCCOC(=O)C=C
inactive: [18] | [5] | [6] | [13] | [14] | [15]
active: [1] 4.88 µM | [2] 61.4 µM | [3] 24.4 µM

CC(=O)[O][Al]
not listed: [6] | [8] | [14] | [15] | [17] | [18]
inactive: all other assays above

OC(C#CCN1CCCC1)(c1ccccc1)c1ccccc1
active: [1] 3.76 µM
not listed: [17] | [18]
inactive: all other assays above
